One compound from ChEMBL document CHEMBL1961873, “Compounds: GSK PKIS; Assays: Nanosyn kinase panel” (2012) can be followed below.

Broadly, the inhibition is the change of the read-out against control, counted positive when it falls.

SMILES strings stand for the structures.

The target in experiment [1] is Sphingosine kinase 1 (Homo sapiens) (UniProt Q9NYA1). The settings on record: at 1 µM.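 Note: mean SPHK1 inhibition value reported from the GSK PKIS kinase panel screen.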
The target in experiment [2] is T1, Sphingosine kinase 2 (Homo sapiens) (UniProt Q9NRA0).
T1 sequence (whole entry): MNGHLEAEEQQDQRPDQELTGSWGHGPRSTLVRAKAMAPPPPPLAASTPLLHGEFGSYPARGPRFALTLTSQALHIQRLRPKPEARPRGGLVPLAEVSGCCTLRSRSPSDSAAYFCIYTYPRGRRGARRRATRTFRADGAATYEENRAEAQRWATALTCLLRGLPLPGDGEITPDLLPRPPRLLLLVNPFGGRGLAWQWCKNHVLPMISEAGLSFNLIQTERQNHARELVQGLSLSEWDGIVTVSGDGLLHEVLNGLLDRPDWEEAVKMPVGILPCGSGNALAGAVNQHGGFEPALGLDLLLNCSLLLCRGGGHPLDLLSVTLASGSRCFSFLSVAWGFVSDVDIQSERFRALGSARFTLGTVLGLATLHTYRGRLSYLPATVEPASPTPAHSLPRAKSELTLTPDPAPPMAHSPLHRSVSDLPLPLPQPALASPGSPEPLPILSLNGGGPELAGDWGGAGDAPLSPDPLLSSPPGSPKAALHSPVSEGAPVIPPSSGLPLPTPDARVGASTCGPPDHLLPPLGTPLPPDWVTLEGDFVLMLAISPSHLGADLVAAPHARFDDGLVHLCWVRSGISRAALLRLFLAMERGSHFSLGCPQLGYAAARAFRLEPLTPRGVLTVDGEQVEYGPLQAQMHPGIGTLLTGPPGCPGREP
The settings on record: at 0.1 µM.

Experiment [3] has as its target T1, Sphingosine kinase 2 (Homo sapiens). The settings on record: at 1 µM.
Experiment [4] deals with Casein kinase II subunit alpha (Homo sapiens) (UniProt P68400). The settings on record: at 0.1 µM.
Sequence of Casein kinase II subunit alpha (Homo sapiens) (P68400 whole entry, looked up): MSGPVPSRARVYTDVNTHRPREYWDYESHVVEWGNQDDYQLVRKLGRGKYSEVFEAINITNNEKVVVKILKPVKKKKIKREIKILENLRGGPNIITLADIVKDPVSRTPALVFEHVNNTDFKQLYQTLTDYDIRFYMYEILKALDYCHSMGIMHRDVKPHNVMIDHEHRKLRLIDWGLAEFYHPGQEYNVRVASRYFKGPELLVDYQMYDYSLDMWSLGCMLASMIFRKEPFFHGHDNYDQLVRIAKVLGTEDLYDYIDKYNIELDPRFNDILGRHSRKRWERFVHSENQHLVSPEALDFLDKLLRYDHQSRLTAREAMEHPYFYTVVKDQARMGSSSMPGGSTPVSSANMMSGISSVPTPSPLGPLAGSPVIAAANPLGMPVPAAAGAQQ
Experiment [5] has the same target. The settings on record: at 1 µM.
Experiment [6] addresses T2, Inhibitor of nuclear factor kappa-B kinase subunit alpha (Homo sapiens) (UniProt O15111).
T2 sequence (whole entry): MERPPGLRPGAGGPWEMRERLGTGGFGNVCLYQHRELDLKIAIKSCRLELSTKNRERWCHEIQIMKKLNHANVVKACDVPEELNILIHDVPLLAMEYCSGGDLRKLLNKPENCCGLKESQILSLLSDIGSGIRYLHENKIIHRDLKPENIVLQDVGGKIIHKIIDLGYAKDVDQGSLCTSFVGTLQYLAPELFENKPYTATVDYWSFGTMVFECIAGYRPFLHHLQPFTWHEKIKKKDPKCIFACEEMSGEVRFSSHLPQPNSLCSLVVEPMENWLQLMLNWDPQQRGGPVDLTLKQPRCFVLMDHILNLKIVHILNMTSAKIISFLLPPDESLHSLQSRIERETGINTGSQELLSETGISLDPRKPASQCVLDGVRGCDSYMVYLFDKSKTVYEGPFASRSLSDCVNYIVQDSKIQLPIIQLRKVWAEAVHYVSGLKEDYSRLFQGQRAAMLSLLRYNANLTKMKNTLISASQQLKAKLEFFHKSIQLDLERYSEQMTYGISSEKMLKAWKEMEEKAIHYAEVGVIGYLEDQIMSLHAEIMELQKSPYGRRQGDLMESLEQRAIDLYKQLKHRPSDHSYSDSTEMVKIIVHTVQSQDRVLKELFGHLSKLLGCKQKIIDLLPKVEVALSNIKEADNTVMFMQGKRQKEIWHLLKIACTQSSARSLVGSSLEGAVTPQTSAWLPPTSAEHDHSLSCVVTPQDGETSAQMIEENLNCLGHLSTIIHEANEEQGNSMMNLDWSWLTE
Conditions: at 0.1 µM.

Experiment [7] deals with T2, Inhibitor of nuclear factor kappa-B kinase subunit alpha (Homo sapiens). The settings on record: at 1 µM.
The target in experiment [8] is T3, Inhibitor of nuclear factor kappa-B kinase subunit beta (Homo sapiens) (UniProt O14920).
T3 sequence (whole entry): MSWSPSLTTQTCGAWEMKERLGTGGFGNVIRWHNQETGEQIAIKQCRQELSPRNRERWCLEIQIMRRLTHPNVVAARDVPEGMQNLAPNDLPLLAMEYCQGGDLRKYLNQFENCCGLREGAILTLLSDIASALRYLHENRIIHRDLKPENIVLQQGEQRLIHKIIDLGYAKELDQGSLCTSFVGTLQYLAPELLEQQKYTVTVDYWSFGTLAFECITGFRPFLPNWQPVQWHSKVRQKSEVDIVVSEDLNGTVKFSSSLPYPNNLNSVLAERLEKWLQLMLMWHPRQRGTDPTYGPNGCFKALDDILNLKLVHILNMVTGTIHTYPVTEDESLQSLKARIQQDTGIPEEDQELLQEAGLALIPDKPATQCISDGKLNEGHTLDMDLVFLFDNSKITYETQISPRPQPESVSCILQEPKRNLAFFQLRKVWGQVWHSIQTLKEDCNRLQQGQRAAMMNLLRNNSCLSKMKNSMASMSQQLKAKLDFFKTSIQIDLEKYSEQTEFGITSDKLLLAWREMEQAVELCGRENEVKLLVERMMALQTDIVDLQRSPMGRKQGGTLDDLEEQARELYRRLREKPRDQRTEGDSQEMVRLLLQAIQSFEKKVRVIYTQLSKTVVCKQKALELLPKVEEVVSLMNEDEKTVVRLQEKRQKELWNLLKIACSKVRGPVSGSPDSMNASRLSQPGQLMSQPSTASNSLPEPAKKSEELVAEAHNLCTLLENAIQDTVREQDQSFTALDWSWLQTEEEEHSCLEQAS
Conditions: at 0.1 µM.

Experiment [9] deals with T3, Inhibitor of nuclear factor kappa-B kinase subunit beta (Homo sapiens). The settings on record: at 1 µM.
Experiment [10] concerns the target T4, Inhibitor of nuclear factor kappa-B kinase subunit epsilon (Homo sapiens) (UniProt Q14164).
T4 sequence (whole entry): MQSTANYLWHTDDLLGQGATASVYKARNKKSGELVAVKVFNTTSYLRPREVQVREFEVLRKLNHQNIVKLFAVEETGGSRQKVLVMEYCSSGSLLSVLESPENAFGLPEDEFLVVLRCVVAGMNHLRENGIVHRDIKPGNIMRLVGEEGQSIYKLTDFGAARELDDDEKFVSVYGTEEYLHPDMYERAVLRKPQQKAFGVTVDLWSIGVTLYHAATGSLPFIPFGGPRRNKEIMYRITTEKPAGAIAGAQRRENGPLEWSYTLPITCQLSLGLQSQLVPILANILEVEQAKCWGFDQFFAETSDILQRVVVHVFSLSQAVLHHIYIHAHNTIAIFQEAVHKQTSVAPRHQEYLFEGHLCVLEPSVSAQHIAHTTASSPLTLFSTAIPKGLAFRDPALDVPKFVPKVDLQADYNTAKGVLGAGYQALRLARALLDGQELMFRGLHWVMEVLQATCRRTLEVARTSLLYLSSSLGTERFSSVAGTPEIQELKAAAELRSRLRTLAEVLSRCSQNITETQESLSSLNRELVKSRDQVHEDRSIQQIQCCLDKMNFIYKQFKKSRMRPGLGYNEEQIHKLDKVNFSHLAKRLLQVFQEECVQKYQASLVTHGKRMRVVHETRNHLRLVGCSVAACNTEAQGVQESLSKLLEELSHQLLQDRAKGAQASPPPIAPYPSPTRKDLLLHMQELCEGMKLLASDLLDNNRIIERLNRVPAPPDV
The settings on record: at 0.1 µM.

The target in experiment [11] is T4, Inhibitor of nuclear factor kappa-B kinase subunit epsilon (Homo sapiens). Conditions: at 1 µM.
Experiment [12] deals with T5, Serine/threonine-protein kinase Nek1 (Homo sapiens) (UniProt Q96PY6).
T5 sequence (whole entry): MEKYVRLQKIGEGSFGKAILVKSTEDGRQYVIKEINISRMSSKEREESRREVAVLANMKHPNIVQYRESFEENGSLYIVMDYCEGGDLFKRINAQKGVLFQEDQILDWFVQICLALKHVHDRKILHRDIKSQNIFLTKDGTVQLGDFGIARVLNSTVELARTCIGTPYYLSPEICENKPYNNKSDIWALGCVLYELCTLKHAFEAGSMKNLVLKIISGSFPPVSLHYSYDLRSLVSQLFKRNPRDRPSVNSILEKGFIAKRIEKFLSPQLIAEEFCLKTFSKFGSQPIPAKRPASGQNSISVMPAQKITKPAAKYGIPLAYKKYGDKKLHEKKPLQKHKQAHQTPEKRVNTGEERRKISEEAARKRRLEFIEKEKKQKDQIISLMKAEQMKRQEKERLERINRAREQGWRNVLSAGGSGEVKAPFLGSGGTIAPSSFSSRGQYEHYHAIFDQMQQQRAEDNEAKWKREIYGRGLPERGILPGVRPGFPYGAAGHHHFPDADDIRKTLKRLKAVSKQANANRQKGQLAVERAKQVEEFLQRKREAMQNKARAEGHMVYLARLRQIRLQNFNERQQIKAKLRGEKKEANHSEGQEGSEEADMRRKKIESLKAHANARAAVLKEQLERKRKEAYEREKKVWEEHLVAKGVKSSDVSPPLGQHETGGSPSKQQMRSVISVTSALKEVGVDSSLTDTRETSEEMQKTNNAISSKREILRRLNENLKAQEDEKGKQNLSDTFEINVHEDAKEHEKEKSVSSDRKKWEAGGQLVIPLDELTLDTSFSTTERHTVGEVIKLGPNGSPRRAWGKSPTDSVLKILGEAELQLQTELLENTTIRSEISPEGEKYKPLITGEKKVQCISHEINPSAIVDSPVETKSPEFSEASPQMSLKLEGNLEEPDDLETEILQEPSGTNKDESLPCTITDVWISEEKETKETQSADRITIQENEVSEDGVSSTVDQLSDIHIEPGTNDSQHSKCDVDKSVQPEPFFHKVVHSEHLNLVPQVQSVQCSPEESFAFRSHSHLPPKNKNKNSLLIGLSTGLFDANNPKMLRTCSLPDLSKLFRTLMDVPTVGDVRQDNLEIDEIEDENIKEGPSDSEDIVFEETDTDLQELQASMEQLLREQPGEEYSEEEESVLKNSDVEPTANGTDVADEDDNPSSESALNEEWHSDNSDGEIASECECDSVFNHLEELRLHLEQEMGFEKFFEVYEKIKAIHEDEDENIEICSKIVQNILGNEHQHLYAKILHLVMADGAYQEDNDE
The settings on record: at 0.1 µM.

The target in experiment [13] is T5, Serine/threonine-protein kinase Nek1 (Homo sapiens). The settings on record: at 1 µM.
Experiment [14] deals with T6, Serine/threonine-protein kinase Nek2 (Homo sapiens) (UniProt P51955).
T6 sequence (whole entry): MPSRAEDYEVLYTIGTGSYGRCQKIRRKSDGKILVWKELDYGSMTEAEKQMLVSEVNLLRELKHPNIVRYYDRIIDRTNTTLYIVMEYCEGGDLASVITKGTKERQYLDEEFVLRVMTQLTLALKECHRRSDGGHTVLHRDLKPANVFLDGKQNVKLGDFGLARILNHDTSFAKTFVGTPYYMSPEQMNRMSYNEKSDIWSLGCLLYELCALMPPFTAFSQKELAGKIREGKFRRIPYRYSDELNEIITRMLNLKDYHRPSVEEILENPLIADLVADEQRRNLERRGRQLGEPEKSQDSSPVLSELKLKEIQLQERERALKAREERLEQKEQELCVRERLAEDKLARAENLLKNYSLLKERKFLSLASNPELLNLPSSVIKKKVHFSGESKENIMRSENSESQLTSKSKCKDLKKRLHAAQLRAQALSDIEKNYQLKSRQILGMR
The settings on record: at 0.1 µM.

Experiment [15] deals with T6, Serine/threonine-protein kinase Nek2 (Homo sapiens). The settings on record: at 1 µM.
The target of experiment [16] is Serine/threonine-protein kinase Nek6 (Homo sapiens) (UniProt Q9HC98). Conditions: at 0.1 µM.
Sequence of Serine/threonine-protein kinase Nek6 (Homo sapiens) (Q9HC98 whole entry): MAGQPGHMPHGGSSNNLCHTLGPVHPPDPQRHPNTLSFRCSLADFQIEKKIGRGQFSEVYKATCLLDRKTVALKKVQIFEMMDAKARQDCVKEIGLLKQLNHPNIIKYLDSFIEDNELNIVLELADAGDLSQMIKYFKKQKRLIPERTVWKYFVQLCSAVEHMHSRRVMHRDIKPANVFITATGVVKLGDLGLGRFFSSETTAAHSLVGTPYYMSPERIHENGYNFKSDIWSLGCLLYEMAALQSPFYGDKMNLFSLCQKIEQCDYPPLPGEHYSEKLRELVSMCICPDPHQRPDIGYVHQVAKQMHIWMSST
Experiment [17] has the same target. Conditions: at 1 µM.
Experiment [18] has as its target Serine/threonine-protein kinase Nek7 (Homo sapiens) (UniProt Q8TDX7). The settings on record: at 0.1 µM.
The target is the same in experiment [19]. The settings on record: at 1 µM.
The target of experiment [20] is T7, Serine/threonine-protein kinase Nek9 (Homo sapiens) (UniProt Q8TD19).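 Note: reported value is the mean percent inhibition of NEK9.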
T7 sequence (whole entry): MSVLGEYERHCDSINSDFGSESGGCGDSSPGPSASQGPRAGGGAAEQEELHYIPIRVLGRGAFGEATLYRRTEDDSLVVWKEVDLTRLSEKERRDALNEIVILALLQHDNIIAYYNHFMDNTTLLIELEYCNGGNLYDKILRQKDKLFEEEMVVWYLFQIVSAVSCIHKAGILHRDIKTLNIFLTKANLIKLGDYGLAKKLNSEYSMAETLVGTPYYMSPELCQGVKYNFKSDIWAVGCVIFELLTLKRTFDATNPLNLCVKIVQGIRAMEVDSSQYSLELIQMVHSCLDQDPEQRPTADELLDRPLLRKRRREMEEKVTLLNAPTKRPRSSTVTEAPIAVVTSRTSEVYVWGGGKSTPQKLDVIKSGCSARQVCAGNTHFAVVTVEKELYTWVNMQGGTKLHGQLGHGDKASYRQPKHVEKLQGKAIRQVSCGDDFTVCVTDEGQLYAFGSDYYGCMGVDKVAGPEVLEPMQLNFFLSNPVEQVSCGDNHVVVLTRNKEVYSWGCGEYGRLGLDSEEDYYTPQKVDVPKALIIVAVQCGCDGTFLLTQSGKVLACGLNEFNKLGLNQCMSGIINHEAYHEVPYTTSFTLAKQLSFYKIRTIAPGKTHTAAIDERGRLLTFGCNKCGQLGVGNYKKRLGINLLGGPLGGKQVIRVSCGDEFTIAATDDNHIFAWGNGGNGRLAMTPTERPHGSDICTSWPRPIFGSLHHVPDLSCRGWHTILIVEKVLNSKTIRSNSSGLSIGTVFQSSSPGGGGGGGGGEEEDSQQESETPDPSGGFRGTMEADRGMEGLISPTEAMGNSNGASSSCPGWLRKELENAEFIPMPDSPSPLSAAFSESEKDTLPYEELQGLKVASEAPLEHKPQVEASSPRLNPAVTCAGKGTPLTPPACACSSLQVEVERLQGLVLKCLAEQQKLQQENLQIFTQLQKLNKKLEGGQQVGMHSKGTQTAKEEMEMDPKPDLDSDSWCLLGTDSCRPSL
The settings on record: at 0.1 µM.

Sequence of Serine/threonine-protein kinase Nek7 (Homo sapiens) (Q8TDX7 whole entry, looked up): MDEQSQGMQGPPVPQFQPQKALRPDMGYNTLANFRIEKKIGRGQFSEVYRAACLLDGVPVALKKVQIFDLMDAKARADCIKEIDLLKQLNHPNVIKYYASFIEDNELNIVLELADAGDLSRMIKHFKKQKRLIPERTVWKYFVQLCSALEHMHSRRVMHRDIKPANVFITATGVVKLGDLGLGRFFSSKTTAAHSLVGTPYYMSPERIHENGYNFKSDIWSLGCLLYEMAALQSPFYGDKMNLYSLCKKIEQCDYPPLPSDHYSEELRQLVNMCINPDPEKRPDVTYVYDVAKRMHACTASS
Sequence of Sphingosine kinase 1 (Homo sapiens) (Q9NYA1 whole entry): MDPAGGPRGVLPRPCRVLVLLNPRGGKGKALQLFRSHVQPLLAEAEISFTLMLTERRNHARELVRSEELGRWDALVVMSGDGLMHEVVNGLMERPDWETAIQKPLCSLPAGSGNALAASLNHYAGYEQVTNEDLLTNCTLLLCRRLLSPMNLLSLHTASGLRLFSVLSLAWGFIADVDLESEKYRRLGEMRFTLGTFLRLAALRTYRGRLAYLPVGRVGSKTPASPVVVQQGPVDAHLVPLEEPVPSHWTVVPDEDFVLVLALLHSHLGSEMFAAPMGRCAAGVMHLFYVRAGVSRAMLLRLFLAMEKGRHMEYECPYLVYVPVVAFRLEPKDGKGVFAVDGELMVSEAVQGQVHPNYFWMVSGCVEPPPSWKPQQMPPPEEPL

Take `Fc1ccc(-c2cc(-c3c[nH]nc3-c3ccccn3)ccn2)cc1`: the inhibition in [1] is -2.44%; in experiment [2], -0.74%; in [3], -0.12%; in experiment [4], 3.83%; in [5] it was 11.9%; in [6], 5.34%. The inhibition worked out at 3.99% in experiment [7]; 5.76% in [8]; 9.85% in experiment [9]; 8.65% in experiment [10]; 7.34% in [11]; 2.81% in experiment [12]. The inhibition in experiment [13] was 0.44%; in experiment [14] it was 4.38%; in experiment [15], 3.61%; in [16], 4.06%; in experiment [17], 7.77%; in experiment [18], 6.08%. Also, the figures for the inhibition in experiment [19] and in experiment [20] were 4.43% and 7.41%, respectively.
